For the experiment, the system named is Leishmania donovani. Nature of the experiment: Leishmania intramacrophage assay. The format is functional, organism-based. The arrangement: scale not given: in the data most compounds retested in dose-response had high values.

The values that follow come from ChEMBL document CHEMBL3988442, “University of Dundee, Small-Polar-MMV Screening Library” (2021).

Hit rate of the full screen: of about 69,000 compounds, about 1,000 (1.4%) showed an effect of 50% or more. This excerpt belongs to a sample that is enriched for strong results.

With `COc1ccc2nnc(C(=O)NC3CCCC3)nc2c1`, the “Percent Effect” value (30.3 µM, […]) is on record as 8.289%. As to `CCCS(=O)(=O)N1CCC2(CC1)CN(c1ccccn1)CCO2.O=C(O)C(F)(F)F`, the “Percent Effect” value (30 µM, 30.03 µM) stood at 10.12%.

In the case of `CS(=O)(=O)Cc1ccc(Cl)cc1NCc1ccccc1F`, under “30.3 µM, […]”, the “Percent Effect” value is listed as 17.75%.

Consider `CS(=O)(=O)Cc1ccccc1NCc1cc(Cl)ccc1Cl`, for which the “Percent Effect” value (30.3 µM, […]) was determined as 50.41%. Regarding `CS(=O)(=O)Cc1ccc(Cl)cc1NCc1cccc(F)c1F`, the “Percent Effect” value (30.3 µM, […]) is reported as 15.72%.

Turning to `CC(O)CN1CCN(C(=O)c2ccc(N(C)C)nc2)CC1` (centres undefined), the “Percent Effect” value (30 µM, 30.03 µM) is on record as 21.97%. For the compound `Cn1ncc(C(=O)N2CCCC(n3cccn3)C2)c1C1CC1` (centres undefined), the “Percent Effect” value (30 µM, 30.03 µM) is listed as -6.982%.

For the compound `CCN(C(=O)Nc1cccnc1OC)C1CC1`, the “Percent Effect” value (30 µM, 30.03 µM) is given as 22.39%. Still for that read-out and setting: under `COc1ncccc1NC(=O)N(Cc1ccc(C)o1)C1CC1` stands 53.3%. Turning to `COc1ncccc1NC(=O)N(Cc1ccco1)C1CC1`, under “30 µM”, the “Percent Effect” value came to 6.992%. For `O=C1CCc2cc(OCCN3CCc4cncnc4C3)ccc2N1`, the “Percent Effect” value (30.3 µM, […]) was 41.19%.

With `CNC(=O)c1cc2c(nc1NCC1CC1)CCNCC2`, the “Percent Effect” value (30.3 µM, […]) was -29.9%. In the case of `Cc1cnn(-c2ccc(S(=O)(=O)N(C)CC(C)(CO)CO)cc2F)c1`, the “Percent Effect” value (30.3 µM, […]) is -120.1%. Same read-out and setting: the same measure for `Cc1cccc(-n2cc(CNc3ncnc4c3CCNCC4)cn2)c1`: 61.6%.

As to `O=C(Cc1cccs1)NC1CCN(c2cccc(F)c2)CC1`, the “Percent Effect” value (30 µM, 30.03 µM) is on record as 26.53%. Take `Cc1nc(S(=O)(=O)CCn2cccn2)n(C2CCCCC2)c1C`: the “Percent Effect” value (30.3 µM, […]) is given as 21.76%. Same read-out and setting: under `Cc1nc(COC(=O)c2cccc3c2OCCO3)no1` stands 59.03%. As to `CC(C)Cc1cc(C(=O)NCCn2nc3ccccn3c2=O)[nH]n1`, the “Percent Effect” value (30.3 µM, […]) is 7.621%. For `CCOc1ccc(NC(=O)c2cnc(N3CCCC3)nc2C)cc1`, the “Percent Effect” value (30 µM, 30.03 µM) was found to be 16.9%. Consider `Cn1ccnc1CN1CCC(F)(F)C2(CCN(c3cnccn3)C2)C1.O=C(O)C(F)(F)F` (centres undefined), for which the “Percent Effect” value (30.3 µM, […]) was -10.04%.

Consider `O=C(NCCc1cccs1)[C@H]1CO[C@H]2CCN(CC3CC3)C[C@H]2C1.O=C(O)C(F)(F)F`, for which the “Percent Effect” value (30.3 µM, […]) worked out at 18.2%. As to `CCOC(=O)C1(Cc2ccccc2-c2ccccc2OC)CCNCC1.Cl`, the “Percent Effect” value (30.3 µM, […]) amounted to 51.68%. The same measure, in the same setting: under `NC(=O)C1CCN(S(=O)(=O)c2cnn(-c3ccccc3)c2)C1` (centres undefined) stands 30.89%; under `CC(=O)Nc1nc(C(=O)N2CCCC2c2noc(C(C)C)n2)cs1` (centres undefined), -12.95%.

Regarding `CC(C)N(C)C(=O)C1CSCN1S(=O)(=O)c1cc(Cl)ccc1Cl` (centres undefined), the “Percent Effect” value (30.3 µM, […]) is 6.679%. Still for that read-out and setting: under `COc1ccccc1N1CCN(C(=O)CSCC2CC2)C(C)C1` (centres undefined) stands -23.1%; under `COCCCNC(=O)c1c(-n2cnnn2)sc2c1CCC2`, 9.721%.

On to `Cc1ccccc1-n1cc(CNc2ncnc3c2CCNCC3)cn1`, for which the “Percent Effect” value (30.3 µM, […]) was 29.71%. Same read-out and setting: under `COc1cccc(OCC2CCCN(c3cc(C(N)=O)ccn3)C2)c1` (centres undefined) stands 42.88%. Consider `O=C(O)C(F)(F)F.O=C(O)C(F)(F)F.O=C1NC2(CCN(Cc3cccs3)CC2)CC1c1ccncc1` (centres undefined), for which, where the note is “30.3 µM, […]”, the “Percent Effect” value is on record as 15.69%.

In the case of `CCc1nccn1CCNC1CCN(c2nc3ccc(Cl)cc3s2)CC1`, where the note is “30.3 µM, […]”, the “Percent Effect” value is recorded as 98.8%. On the same count and under the same terms, under `Cn1cnc2c(-c3cccnc3)nc(C3CCN(S(C)(=O)=O)CC3)cc21` stands 18.38%. With `CO[C@H]1CN(C(=O)c2cccnc2)[C@@H]2CCCO[C@H]12.O=C(O)C(F)(F)F`, for the setting “30.3 µM, […]”, the “Percent Effect” value turned out to be 4.595%.

Regarding `O=S(=O)(c1ccccc1)N1CCC2(CCCN2Cc2ccccc2Cl)C1` (centres undefined), the “Percent Effect” value (30.3 µM, […]) is recorded as 52.23%.

`O=S(=O)(NCCc1c[nH]c2ccc(F)cc12)C1CCOCC1`: the “Percent Effect” value (30.3 µM, […]) is listed as 23.05%.

Turning to `Clc1ccc2nc(N3CCC(NCCCC4CCOC4)CC3)sc2c1` (centres undefined), under “30.3 µM, […]”, the “Percent Effect” value is listed as 61.31%. For `CC(C)Nc1nc2c(cc1C(=O)NCC1CC1)CCNCC2.O=C(O)C(F)(F)F.O=C(O)C(F)(F)F`, under “30 µM, 30.03 µM”, the “Percent Effect” value is on record as 30.72%. Consider `COCCN1CC[C@H]2CN(Cc3ccc(C)s3)C[C@@H]2C1=O.O=C(O)C(F)(F)F`, for which the “Percent Effect” value (30.3 µM, […]) is given as -9.099%. With `CC(Cc1cccc(F)c1)C(=O)NS(=O)(=O)c1ccc(F)cc1` (centres undefined), the “Percent Effect” value (30.3 µM, […]) came out at 5.076%. Regarding `CC(CN1CCOCC1)NC(=O)c1cccc2cn[nH]c12` (centres undefined), the “Percent Effect” value (30.3 µM, […]) came to 18.62%. `CN(C)C(=O)c1cc2ncc(C(=O)NC3CCCC3)cc2n1C`: where the note is “30.3 µM, […]”, the “Percent Effect” value is -2.053%. In the case of `Cc1ncccc1CNC1CCCN(Cc2noc(C3CC3)n2)C1` (centres undefined), the “Percent Effect” value (30 µM) came out at 51.55%.

In the case of `Cc1ccc(CNC2CCCN(Cc3noc(C4CC4)n3)C2)s1` (centres undefined), where the note is “30 µM”, the “Percent Effect” value is given as 1.737%. On the same count and under the same terms, the same measure for `Cc1ccsc1CNC1CCCN(Cc2noc(C3CC3)n2)C1` (centres undefined): 29.68%.

For the compound `CCc1cc(N2CCC(NCc3ccc(C)o3)CC2)ncn1`, the “Percent Effect” value (30.3 µM, […]) is on record as 57.16%.

As for `CCc1cc(N2CCC(Nc3ccc(Cl)cn3)CC2)ncn1`, under “30.3 µM, […]”, the “Percent Effect” value amounted to 39.5%. As for `Cc1ccc(N2CCCC(NCc3ccc(C)o3)C2)nn1` (centres undefined), for the setting “30 µM, 30.03 µM”, the “Percent Effect” value worked out at 1.465%. On to `COc1c(CNCCNC(=O)c2ccccc2)c(C)nn1C.Cl`, for which, where the note is “30 µM”, the “Percent Effect” value was determined as 37.81%.

For `Cc1nc(C)n(CC2CCCCN2CCOc2cccc(C#N)c2)n1` (centres undefined), the “Percent Effect” value (30 µM) was found to be 14.77%. As for `CCc1noc(C(C)N2CCN(c3ncnc4sccc34)CC2)n1` (centres undefined), the “Percent Effect” value (30.3 µM, […]) came out at 17.92%. For the compound `Cc1noc(C(C)N2CCN(c3ncnc4ccccc34)CC2)n1` (centres undefined), the “Percent Effect” value (30.3 µM, […]) is -13.38%. Consider `Cc1noc(C(C)N2CCN(c3ncnc4sccc34)CC2)n1` (centres undefined), for which, where the note is “30.3 µM, […]”, the “Percent Effect” value was found to be 61.64%. For `Cc1cnn(C2CCCN(C(=O)c3cc[nH]n3)C2)c1` (centres undefined), the “Percent Effect” value (30.3 µM, […]) stood at 9.905%.

For the compound `CCC(CN1CCCC1)NC(=O)C1(c2cccc(F)c2)CC1.O=C(O)CC(O)(CC(=O)O)C(=O)O` (centres undefined), under “30.3 µM, […]”, the “Percent Effect” value is given as 43.99%.

As for `CCC(CN1CCCCC1)NC(=O)C1(c2ccc(F)cc2)CC1.O=C(O)CC(O)(CC(=O)O)C(=O)O` (centres undefined), the “Percent Effect” value (30.3 µM, […]) worked out at 18.07%. The same measure, in the same setting: the same measure for `CCC(CN1CCCC1)NC(=O)C1(c2ccc(F)cc2)CC1` (centres undefined): 52.84%. For the compound `COCCCN1CCCN(C(C)c2nc(C3CC3)no2)CC1` (centres undefined), the “Percent Effect” value (30 µM, 30.03 µM) stood at 35.53%. For `CCOc1ccc(C(=O)N(C)Cc2nccn2CC(F)(F)F)cc1`, the “Percent Effect” value (30.3 µM, […]) is given as 3.454%. On to `CCC(C)c1ccc(NC(=O)C2CCN(C(=O)N(C)C)CC2)cc1` (centres undefined), for which, under “30.3 µM, […]”, the “Percent Effect” value was 18.48%. Regarding `CCOc1ccnc(N2CCN(C(=O)c3ccncc3)CC2)n1`, the “Percent Effect” value (30 µM) is -11.04%. Take `Cn1cc(CN2CCC3(CC2)CC(c2ccncc2)C(=O)N3)cn1.O=C(O)C(F)(F)F.O=C(O)C(F)(F)F` (centres undefined): the “Percent Effect” value (30 µM, 30.03 µM) was 3.212%. Still for that read-out and setting: under `Cc1nc[nH]c1CN(C)CC1CCCN(CCc2ccc(Cl)cc2)C1` (centres undefined) stands 95.69%.

Regarding `Cc1cc(CN2CCC(C3CCN(CCc4ccccc4)C3)CC2)[nH]n1` (centres undefined), where the note is “30.3 µM, […]”, the “Percent Effect” value is 16.23%. As to `Cc1nc(C)n(CC2CCCN(CCc3ccncc3)C2)n1` (centres undefined), the “Percent Effect” value (30 µM, 30.03 µM) was 27.42%. In the case of `COc1ccc(CCN2CCCC(CN(C)Cc3[nH]cnc3C)C2)cc1` (centres undefined), the “Percent Effect” value (30.3 µM, […]) is on record as -2.681%. As for `COc1ccccc1CCN1CCCC(CN(C)Cc2cc(C)n[nH]2)C1` (centres undefined), the “Percent Effect” value (30.3 µM, […]) came out at 19.41%. `CN(Cc1cccc(O)c1)CC1CCCN(CCc2ccc(Cl)cc2)C1` (centres undefined): the “Percent Effect” value (30 µM, 30.03 µM) was 95.8%. For the compound `CCN(CC1CCCN(CCc2cccc(OC)c2)C1)C(=O)CN(C)C` (centres undefined), the “Percent Effect” value (30.3 µM, […]) came to 48.28%. On the same count and under the same terms, the same measure for `Cc1nc[nH]c1CN1CCC(C2CCN(CCc3ccccc3)C2)CC1` (centres undefined): 22.99%.
